# High-throughput results: PubChem BioAssay, several laboratories
# CF NFkB inh = inhibitors of cystic fibrosis induced NF-kB. KKLEB NF-kB-GFP reporter, PAF-induced, GFP fluorescence overnight. inhibition, % at 5 µM. 0.86% of 360,000 active;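 active means at least 50% inhibition at 5 µM, scaled per plate between neutral and stimulator controls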;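 further: PAF is a Pseudomonas aeruginosa culture filtrate used as stimulus; plate controls were PAF-stimulated DMSO wells for no effect and unstimulated DMSO wells for full effect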
# KKLEB tox = CF airway cell cytotoxicity counter-screen; AID 602141; activity change (cytotoxicity), % at 5 µM; 0.36% of 360,000 active; KKLEB CF airway cells viability, ATPlite luminescence, overnight; hits give low values; cells stimulated with P. aeruginosa culture filtrate;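 active means corrected activity change at or below -50% at 5 µM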
# TWEAK Fn14 block = inhibitors of TWEAK-Fn14 interaction signaling | TWEAK-stimulated Fn14 reporter cells, luciferase luminescence, 8 h | inhibition, % at 10 µM | 2% of 360,000 active | AID 1159606; in the data active means inhibition above about 50%
# LGR2 antag = blocks bursicon-induced cAMP signaling via Drosophila LGR2. inhibition, % at 9.99 µM. 0.35% of 380,000 active. HEK293 LGR2, CRE-luciferase, bursicon-stimulated, 4 h. AID 720647;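 active means drop in luminescence signal, shown as inhibition above about 50% in the replicate tests, limit read from the data, passing the limit was not always enough; inconclusive means probably only some replicates passing the limit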;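 further: agonist challenge used bursicon conditioned medium at about half maximal strength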
# hiPSC survival = increases survival of single human iPS cells | hiPSC single-cell survival, ATPlite luminescence; 100% = ROCK inhibitor wells, 0% = DMSO | survival enhancement, % at 20 µM | 0.044% of 360,000 active; in the data active means survival enhancement above about 18%;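 further: cells exposed to compounds for 16 hours before the ATP read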
# HIF-2a inh = HIF-2a inhibition | 786-0 RCC cells HIF-2a reporter, luciferase luminescence, overnight | inhibition, % at 18.8 µM | 0.72% of 360,000 active | AID 624352;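 active means inhibition of the luminescence signal of 40% or more relative to plate controls, in a single-dose primary screen at 18.75 µM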
# Numbers without * were called inactive; u = inconclusive; x = not tested or not shown; ! = not confirmed by another sample. Most compounds without a hit are left out; they make up all but 2.3% or so of the library.
SMILES,CF NFkB inh,KKLEB tox,TWEAK Fn14 block,LGR2 antag,hiPSC survival,HIF-2a inh
COc1ccccc1C(=O)Nc1nc(-c2ccc(S(=O)(=O)N3CCOCC3)cc2)cs1,-18,-10,107*,x,1,-11
NC(=O)c1nsc(C(=O)N(Cc2ccco2)C(C(=O)NCC2CCCO2)c2ccc(O)cc2)c1N (stereo not drawn),1,5,13,-4,0,10
CS(=O)(=O)Nc1ccc2c(c1)[C@H]1C[C@H](CC(=O)N3CCCCC3)O[C@H](CO)[C@H]1O2,x,x,x,-13,x,x
CC(C)c1ccc(OCC(=O)NN2C(=O)c3ccccc3C2=O)c(Br)c1,-9,0,69*,0,-1,1
O=C(Nc1nc2ccccc2c(=O)s1)c1ccco1,11,-12,54*,14,-1,2
C[C@@H]1CN([C@H](C)CO)S(=O)(=O)c2ccc(-c3ccccc3F)cc2O[C@H]1CN(C)C,x,x,x,5,x,x
CCCNc1nc(N)nc(-c2cc(Cl)ccc2OC)n1,-6,1,12,0,3,12
Cc1nn(Cc2ccccc2Cl)c2sc(C(=O)Nc3ccccc3N3CCOCC3)cc12,28,-14,61*,1,-1,5
CC(C)NC(=O)N[C@H]1C=C[C@H](CC(=O)O)O[C@@H]1CO,x,x,x,-8,x,x
CCNC(=O)[C@H]1[C@H](CO)[C@H]2Cn3c(ccc(-c4ccccc4F)c3=O)[C@@H]1N2C(=O)CC,x,x,x,2,x,x
COc1ccc(OC)c(NC(=O)CSc2ncnc3c2cnn3-c2ccccc2Cl)c1,-16,3,74*,x,-4,27
NNc1nc(Nc2ccc([N+](=O)[O-])cc2)nc(N2CCCCCC2)n1,-39,12,-7,-30,4,-20
CCOC(=O)c1c(C)[nH]c(C(=O)N/N=C/c2cc([N+](=O)[O-])ccc2O)c1C,-7,-8,77*,3,-1,-58
COc1ccc2nc(Nc3nc(CSc4nnnn4-c4ccccc4)cc(=O)[nH]3)nc(C)c2c1,23,-46,57*,x,-2,5
CCC(C)Sc1cc(-c2nc3ccccn3c2NC2CCCCC2)ccc1OC (stereo not drawn),28,-10,37,53*!,-1,-81
C[C@@H]1CCCCO[C@H](CN(C)C(=O)Nc2ccccc2)[C@H](C)CN([C@H](C)CO)C(=O)c2cc(NC(=O)c3ccccc3)ccc2O1,x,x,x,13,x,x
O=C(C1CC1)N1CC(=O)N2[C@H](C1)[C@H](c1ccc(C#CCc3ccccc3)cc1)[C@@H]2CO,x,x,x,17,x,x
NC(=O)c1ccsc1NC(=O)c1ccc(N2CCCC2=O)cc1,-9,-18,43,72*,-4,-36
CC(C)Nc1ncnc2c1cnn2-c1ccc(Cl)cc1,3,-10,74*,u,-2,-118
CNc1ccc(/C=C2\CSc3ccccc3C2=O)cc1[N+](=O)[O-],26,3,83*,8,0,-113
CC(C)(C)NC(=O)COC(=O)c1ccccc1Nc1ccc(SC(F)F)cc1,-1,5,55*,-29,0,-156
COc1ccccc1C(=O)Nc1nnc(SCC(=O)NCc2ccco2)s1,-40,22,36,x,0,-90
O=C(OCCN1C(=O)c2cccc3c(N4CCOCC4)ccc(c23)C1=O)c1ccc(Cl)cc1Cl,26,-23,90*,-7,0,11
CCN(Cc1cc(=O)n2ccsc2n1)c1cccc2ccccc12,23,-15,97*,29,1,6
CCCCNc1nc(N)nc(-c2cc(Cl)ccc2O)n1,82*,-27,82*,2,-2,-184
O=C(C[C@@H]1CC[C@@H]2[C@H](COC[C@H](O)CN2Cc2ccccc2F)O1)N1CCc2ccccc2C1,x,x,x,5,x,x
CCCNC(=O)Nc1ccc2c(c1)C(=O)N(C)C[C@H](OC)[C@@H](C)CN(CC1CCCC1)[C@@H](C)CO2,x,x,x,-6,x,x
CCCNC(=O)N(C)C[C@H]1Oc2cc(-c3ccccc3F)ccc2S(=O)(=O)N([C@H](C)CO)C[C@H]1C,x,x,x,-15,x,x
CCC(=O)Nc1ccc2c(c1)OC[C@@H](C)N(C(=O)COC)C[C@H](C)[C@@H](OC)CN(C)C2=O,x,x,x,-10,x,x
